Experimental data from PubChem BioAssay (NCI).
Compounds without any hit were thinned out: in the full panel of roughly 83,000, 20% have a hit.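 Activity criterion: percent growth below 10, measured after cells in 96-well plates were exposed to a single compound concentration for 48 hours.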 Values without a mark were called inactive. The source made the active and inactive calls.

How the values were obtained:
Test in all cases: NCI-60 one-dose screen, 48 h (100 = growth as untreated, 0 = no growth, -100 = all killed)
Conditions in all cases: 10 µM unless noted
SR leukemia = tested on: SR leukemia
RPMI-8226 leukemia = tested on: RPMI-8226 leukemia
OVCAR-8 ovarian = tested on: OVCAR-8 ovarian
OVCAR-5 ovarian = tested on: OVCAR-5 ovarian
OVCAR-4 ovarian = tested on: OVCAR-4 ovarian
IGROV1 ovarian = tested on: IGROV1 ovarian
OVCAR-3 ovarian = tested on: OVCAR-3 ovarian
HS 578T breast = tested on: HS 578T breast
NCI/ADR-RES ovarian = tested on: NCI/ADR-RES ovarian
T-47D breast = tested on: T-47D breast
BT-549 breast = tested on: BT-549 breast
MDA-MB-435 melanoma = tested on: MDA-MB-435 melanoma
SW-620 colon = tested on: SW-620 colon
MCF7 breast = tested on: MCF7 breast
HCT-116 colon = tested on: HCT-116 colon
HCC-2998 colon = tested on: HCC-2998 colon
KM12 colon = tested on: KM12 colon
MDA-MB-468 breast = tested on: MDA-MB-468 breast
SK-OV-3 ovarian = tested on: SK-OV-3 ovarian

Row | SMILES | growth (SR leukemia) | growth (RPMI-8226 leukemia) | growth (OVCAR-8 ovarian) | growth (OVCAR-5 ovarian) | growth (OVCAR-4 ovarian) | growth (IGROV1 ovarian) | growth (OVCAR-3 ovarian) | growth (HS 578T breast) | growth (NCI/ADR-RES ovarian) | growth (T-47D breast) | growth (BT-549 breast) | growth (MDA-MB-435 melanoma) | growth (SW-620 colon) | growth (MCF7 breast) | growth (HCT-116 colon) | growth (HCC-2998 colon) | growth (KM12 colon) | growth (MDA-MB-468 breast) | growth (SK-OV-3 ovarian)
1 | CC1(C)CC[C@]2(C(=O)Nc3ccc(Br)cc3)CC[C@]3(C)C(=CCC4[C@@]5(C)C[C@@H](O)[C@H](O)[C@@](C)(CO)C5CC[C@]43C)C2C1 (stereo partly drawn) | -9.66% (active) | -33.5% (active) | 25.6% | -21.8% (active) | 5.44% (active) | 38.2% | -4.06% (active) | -0.476% (active) | 14.7% | -9.58% (active) | -35.4% (active) | 3.33% (active) | 18.8% | 1.85% (active) | -15.8% (active) | -33.4% (active) | -52.9% (active) | -3.95% (active) | 
2 | N/C(=N\c1nc2ccccc2s1)NC(=O)NCCCCCCO | 32.4% | 46% | 50.7% | 74.5% | 17.8% | 61.5% | 61.8% |  |  | 9.9% (active) | 21.4% | 41.2% |  | 30% | 36.9% | 82% | 55.1% | 2.33% (active) | 59.1%
3 | O=C(O)c1ccc(-c2ccc(/C=N/NC(=O)c3[nH]c4ccc(Br)cc4c3-c3ccccc3)o2)cc1 | 5.35% (active) | 14.8% | -15.4% (active) | 75.9% | 38% | 17.8% | 1.4% (active) |  | 18.1% | 15.1% | -7.86% (active) | -49.6% (active) |  | 9.15% (active) | 9.56% (active) | 5.76% (active) | 11.9% | -12.4% (active) | 41.1%
4 | O=C(COc1ccc(NC(=O)Nc2ccc(Cl)cc2)cc1)N/N=C/c1ccccc1 | 6.18% (active) | -23.5% (active) | -49% (active) | -9.58% (active) | -51.9% (active) | -57.3% (active) | -76.9% (active) | -36.9% (active) | -10.9% (active) | -81.6% (active) | -51.4% (active) | -88.5% (active) | -75.2% (active) | -78.6% (active) | -40% (active) | -77.4% (active) | -70.3% (active) | -94.4% (active) | 
5 | CN1CCc2c(sc3ncnc(N/N=C/c4ccc(Cl)cc4Cl)c23)C1 | -16.5% (active) | -9.12% (active) | 6.87% (active) | -18.6% (active) | -40.6% (active) | 30.4% | -56.5% (active) |  |  | 76.9% | -40.2% (active) | -23.7% (active) |  | 3.77% (active) | -64.1% (active) | 24.1% | 24.8% | -67.5% (active) | 0.686% (active)
6 | N/C(=N\c1nc2ccccc2s1)NC(=O)Nc1c(Cl)cccc1Cl | 17.2% | 17.2% | 49.5% | 49.3% | 56.7% | 49.4% | 28.2% | 34.4% | 7.17% (active) | 18% | 37.3% | -17.9% (active) | 25.6% | 15.6% | 22.7% | 68.6% | 21.4% | -4.05% (active) | 
7 | CC1=C(C(=O)OCc2ccccc2)C(c2ccc(-n3cncn3)cc2)n2c(nc3ccccc32)N1 (stereo not drawn) | 18% | 35.4% | 86.6% | 79.3% | 83.2% | 62.2% | 24.2% |  | 41.5% | 65.1% | 52.9% |  |  | 13.1% | 41.3% | 75.4% | 39.5% | -18.8% (active) | 73.8%
8 | COc1c(F)ccc(C(=O)Nc2ccc3nc(NC(=O)C4CCCN(S(=O)(=O)C5CC5)C4)sc3c2)c1F (stereo not drawn) | 10.3% | 19% | 36.4% | 77.4% | 38.5% | 69.3% | 66.5% | 17.6% | 33.2% | -5.4% (active) | -8.29% (active) | 39.5% | 78.7% | 15.2% | 32.2% | 59.8% | 44% | 3.58% (active) | 
9 | CC1=C(C(=O)c2ccccc2)C(c2cccc3ccccc23)n2c(nc3ccccc32)N1 (stereo not drawn) | 43.7% | 83.9% | 38.3% | 68.4% | 75.6% | 86.5% | 59% |  |  | 89.9% | 61.1% | 72.6% |  | 38.1% | 31.7% | 95.5% | 90.6% | -12.7% (active) | 57.4%
10 | CNS(=O)(=O)c1ccc(Nc2ccc(C(F)(F)F)cc2)c(-c2cn(C)cn2)c1 | 51.6% | 35.6% | 52.6% | 68.3% | 70.1% | 35.5% | 54.7% | 59.6% | 35% | 47.7% | 58.7% | 55.5% | 70.9% | 42.3% | 49.4% | 43.6% | 35.9% | -1.31% (active) | 
11 | O=C(CCN1C(=O)/C(=C/c2ccc(F)cc2)SC1=S)N1CCOCC1 | 35% | 52.2% | 80.9% | 79.1% | 55.5% | 85.6% | 78.7% | 89% | 78.2% | 24.4% | 62.6% | 73.5% | 61.9% | 48.1% | 55.5% | 113% | 76% | -11.2% (active) | 
12 | CSc1ccccc1NC(=O)c1ccc2nn(/C(C#N)=C/c3ccccn3)nc2c1 | 1.1% (active) | -41.9% (active) | -3.76% (active) | -86.8% (active) | -55.6% (active) | -67.9% (active) | -87.8% (active) |  | 2.48% (active) | -78.4% (active) | -98.4% (active) | -18.2% (active) |  | -82.4% (active) | -97.4% (active) | -94.5% (active) | -44.9% (active) | -84.2% (active) | 42.9%
13 | O=C(/C=C/c1cccc(OCc2ccccc2)c1)c1nc2ccccc2[nH]1 | -33.3% (active) | -52% (active) | 58% | 105% | 59.4% | 60.3% | 38.3% |  |  | 13.7% | 8.5% (active) | 72% |  | 3.28% (active) | -36.1% (active) | -5.62% (active) | 4.96% (active) | -40.1% (active) | 87.8%
14 | O=C1Nc2cc(Cl)ccc2/C1=C/c1cccc(OCc2ccccn2)c1 | -0.484% (active) | -5.52% (active) | -21% (active) | -7.05% (active) | 49.1% | 17.2% | 23.5% |  | -16.7% (active) | 26% | -12.6% (active) | -39.9% (active) |  | 7.87% (active) | 0.558% (active) | 28.9% | 19.4% | 1.49% (active) | 52.1%
15 | O=C1/C(=C/C2=Cc3ccccc3OC2)SC(=S)N1c1ccccc1F | 91% | 85.7% | 110% | 108% | 107% | 103% | 109% | 105% | 109% | 95% | 77.8% | 108% | 112% | 78.4% | 96.4% | 109% | 102% | 99% | 
16 | O=C1CC(Sc2n[nH]c(-c3ccncc3)n2)C(=O)N1c1ccc(Br)cc1 (stereo not drawn) | 97.4% | 94.1% | 105% | 105% |  | 112% | 114% | 111% | 111% | 94.5% | 122% | 104% | 101% | 99.8% | 105% | 110% | 109% | 99.3% | 108%
17 | CC(C)CSc1nc(NCCc2c[nH]c3ccccc23)c(C#N)c(-c2ccc(F)cc2)n1 | 3.42% (active) | 31.5% | 59.5% | 101% |  | 78.3% | 76.9% | 39.6% | 39.9% | 24.6% | 72.1% | 59.1% | 38% | 22.5% | 11.3% | 32.5% | 24% | 54.3% | 57.9%
